The whole screen tested about 310,000 compounds, of which about 14,000 (4.5%) showed an effect of 50% or more. Effects have a minus sign here. The sample holds strong results, similar compounds and a random draw of the others, so the mix is not that of the screen.
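Note: peak tail current of the secondary pulse compared with the same well before compound.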

Chain of human ether-à-go-go-related gene (hERG) potassium channel (Q12809 whole entry, looked up): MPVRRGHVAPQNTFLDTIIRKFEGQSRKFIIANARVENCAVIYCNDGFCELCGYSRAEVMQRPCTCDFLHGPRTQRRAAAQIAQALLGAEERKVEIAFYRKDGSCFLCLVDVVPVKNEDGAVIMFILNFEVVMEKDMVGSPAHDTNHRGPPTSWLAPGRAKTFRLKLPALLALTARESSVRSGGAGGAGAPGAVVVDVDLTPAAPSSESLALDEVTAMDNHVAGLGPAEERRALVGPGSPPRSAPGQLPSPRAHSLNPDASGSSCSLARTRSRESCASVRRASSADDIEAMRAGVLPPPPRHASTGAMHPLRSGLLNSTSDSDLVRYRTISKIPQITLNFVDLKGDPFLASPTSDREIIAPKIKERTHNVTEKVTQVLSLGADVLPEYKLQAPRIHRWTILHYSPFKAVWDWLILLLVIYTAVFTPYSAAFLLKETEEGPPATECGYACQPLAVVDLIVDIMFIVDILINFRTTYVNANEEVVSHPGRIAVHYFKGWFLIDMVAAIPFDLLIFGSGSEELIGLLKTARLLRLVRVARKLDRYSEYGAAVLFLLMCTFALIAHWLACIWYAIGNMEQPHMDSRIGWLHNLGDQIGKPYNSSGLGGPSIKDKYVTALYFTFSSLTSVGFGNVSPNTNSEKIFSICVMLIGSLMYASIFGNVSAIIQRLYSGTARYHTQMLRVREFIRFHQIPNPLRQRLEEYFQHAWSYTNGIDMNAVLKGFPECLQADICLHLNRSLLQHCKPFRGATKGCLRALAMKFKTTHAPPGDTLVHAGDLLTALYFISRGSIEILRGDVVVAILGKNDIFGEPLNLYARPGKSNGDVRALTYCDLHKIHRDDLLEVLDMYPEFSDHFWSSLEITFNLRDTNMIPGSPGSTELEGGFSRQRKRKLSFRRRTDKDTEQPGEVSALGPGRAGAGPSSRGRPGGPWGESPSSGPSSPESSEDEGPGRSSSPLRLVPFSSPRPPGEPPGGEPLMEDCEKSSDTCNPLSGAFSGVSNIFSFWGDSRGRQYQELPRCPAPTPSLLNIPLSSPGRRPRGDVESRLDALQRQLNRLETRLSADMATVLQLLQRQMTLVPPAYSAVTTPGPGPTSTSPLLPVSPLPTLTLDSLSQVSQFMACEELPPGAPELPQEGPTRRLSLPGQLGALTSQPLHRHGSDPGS

The assay deals with human ether-à-go-go-related gene (hERG) potassium channel (human, UniProt Q12809). Nature of the assay: primary screen, population patch clamp on CHO cells stably expressing hERG; higher = less effect of the substance. As for the experimental part:
Briefly, Chinese hamster ovary (CHO) cells stably expressing the hERG channel were dislodged from tissue culture flasks and dispensed into PPC plates. […] During the recording, background leak currents were estimated by a 100 ms step to -80 mV from an initial holding potential of -70 mV and subtracted from the subsequent current measurement. The campaign was conducted in two phases using slight differences in recording protocol. In the first phase, the initial voltage pulse used a 100 ms step to -30 mV from a holding potential of -70 mV, a 2 s conditioning step to +25 mV, and a 2 s test step to -30 mV. During the second phase of the screen, the potential during the conditioning step was raised to +45 mV. In both phases of the campaign, a secondary voltage pulse was applied using the same parameters as the second phase initial pulse. The initial and secondary pulses were applied in the absence of compound, and upon application of 1 μM and 10 μM test concentrations. […]
For `OCC1(Cc2ccccc2)CCN(Cc2ccc(-c3ccco3)cc2)CC1`, the “hERG current change (%, negative = inhibition) at 10uM” value was -66.6%.

For `CCOc1cc(CN2CCN(CCc3ccccc3)C(CCO)C2)ccc1OC` (stereo not drawn), the “hERG current change (%, negative = inhibition) at 10uM” value is recorded as -66.5%.

For the molecule `COc1ccc(C(C(=O)NCc2ccc(F)cc2)N(Cc2cccnc2)C(=O)c2snc(C(N)=O)c2N)cc1` (stereo not drawn), the “hERG current change (%, negative = inhibition) at 10uM” value is -62%.

Turning to `COC(=O)c1ccc(C(=O)NC2CCCc3c2cnn3-c2ccc(C)c(C)c2)cc1` (stereo not drawn), the “hERG current change (%, negative = inhibition) at 10uM” value is listed as 6.54%.

`Cc1ccc(C)c(S(=O)(=O)N2CCCOC2CNC(=O)C(=O)NCCCN2CCOCC2)c1` (stereo not drawn): the “hERG current change (%, negative = inhibition) at 10uM” value is given as 0.752%.

As to `CCCC(=O)N1CCN(c2nc3ccc(Cl)cc3s2)CC1`, the “hERG current change (%, negative = inhibition) at 10uM” value was -70.2%.

With `CCn1c(=O)[nH]c(=O)c2c(N)c(C(=O)c3ccccc3OC)sc21`, the “hERG current change (%, negative = inhibition) at 10uM” value is on record as -15.2%.

`N#Cc1nc(-c2ccco2)oc1NCc1ccc(F)cc1`: the “hERG current change (%, negative = inhibition) at 10uM” value is -4.84%.

As to `Cc1ccc2[nH]c(C(=O)O)c(NC(=O)CN3CCN(c4cccc(C)c4C)CC3)c2c1.Cl`, the “hERG current change (%, negative = inhibition) at 10uM” value is on record as 13.1%.

Take `CCOc1ccccc1N(C(=O)c1snc(C(N)=O)c1N)C(C(=O)NCCC(C)C)c1ccco1` (stereo not drawn): the “hERG current change (%, negative = inhibition) at 10uM” value stood at -22.2%.

Consider `Nc1ccc(C(=O)OCC(=O)c2cccc([N+](=O)[O-])c2)cc1`, for which the “hERG current change (%, negative = inhibition) at 10uM” value is 39.8%.

On to `Cc1cccc2c1N(CCOc1ccc(C(C)(C)C)cc1)C(=O)C2=O`, for which the “hERG current change (%, negative = inhibition) at 10uM” value is -7.48%.

As for `COc1cccc(CNC(=O)CN2CCC(c3nc4ccc(C)cc4[nH]3)CC2)c1`, the “hERG current change (%, negative = inhibition) at 10uM” value was -68.4%.

For the molecule `CCCCNC(C(=O)Nc1cccc(S(=O)(=O)N2CCOCC2)c1)c1ccccc1` (stereo not drawn), the “hERG current change (%, negative = inhibition) at 10uM” value is reported as -50.7%.

As to `Cc1c(C)c2ccc(OC(C)C(=O)NCCc3c[nH]c4ccccc34)cc2oc1=O` (stereo not drawn), the “hERG current change (%, negative = inhibition) at 10uM” value is recorded as -2.3%.

For `Clc1ccc(OCCOCCOc2cccc3cccnc23)c(Br)c1`, the “hERG current change (%, negative = inhibition) at 10uM” value is 0.0859%.

For `CCOC(=O)C1C(=O)NC(c2ccccc2)=NC1c1ccc(O)c(OC)c1` (stereo not drawn), the “hERG current change (%, negative = inhibition) at 10uM” value stood at 9.11%.

Take `O=C(COc1ccccc1)Nc1nc(-c2cccs2)cs1`: the “hERG current change (%, negative = inhibition) at 10uM” value amounted to 5.72%.

Consider `CNC(=O)c1ccccc1Nc1ccc(SC(F)F)cc1`, for which the “hERG current change (%, negative = inhibition) at 10uM” value is -1.62%.

In the case of `COc1ccc(N2CCN(C(CNC(=O)OCc3ccccc3)c3ccco3)CC2)cc1` (stereo not drawn), the “hERG current change (%, negative = inhibition) at 10uM” value amounted to -27.4%.

As for `O=c1[nH]c(=S)n(Cc2ccc(F)cc2)c(O)c1C=NCC1CCCO1` (stereo not drawn), the “hERG current change (%, negative = inhibition) at 10uM” value was -61.9%.

Consider `COC(=O)C1CC(=O)N(Cc2ccccc2)C1` (stereo not drawn), for which the “hERG current change (%, negative = inhibition) at 10uM” value is recorded as 23.4%.

For `CCOC(=O)C1(Cc2ccccc2C)CCCN(Cc2ccc(NC(C)=O)cc2)C1` (stereo not drawn), the “hERG current change (%, negative = inhibition) at 10uM” value is recorded as 11.5%.

With `CCN(CC)C(=O)CSc1ccccc1N`, the “hERG current change (%, negative = inhibition) at 10uM” value is recorded as 13%.

For the molecule `COc1cc(NC(=O)C2CC(c3cccc(Br)c3)=NO2)cc(OC)c1OC` (stereo not drawn), the “hERG current change (%, negative = inhibition) at 10uM” value came to -11.6%.

Take `Cc1ccc(S(=O)(=O)N(C)CC(=O)NCCCn2ccnc2)cc1`: the “hERG current change (%, negative = inhibition) at 10uM” value is listed as 9.92%.

In the case of `CCCN(C(=O)c1ccccc1Cc1ccccc1)C1CCS(=O)(=O)C1` (stereo not drawn), the “hERG current change (%, negative = inhibition) at 10uM” value is listed as -0.454%.

In the case of `O=C(OCc1nnc(-c2ccc([N+](=O)[O-])cc2)o1)C1CC(=O)N(CCc2ccccc2)C1` (stereo not drawn), the “hERG current change (%, negative = inhibition) at 10uM” value is on record as -61.7%.

As for `Cc1nnc(SCC(=O)NCc2cccs2)n1-c1ccccc1`, the “hERG current change (%, negative = inhibition) at 10uM” value is listed as 1.68%.

For the molecule `Cn1ncc(Cl)c1C(=O)NCC1CCCO1` (stereo not drawn), the “hERG current change (%, negative = inhibition) at 10uM” value amounted to 9.21%.

As to `O=C(O)c1cnn(-c2ccccc2)c1-n1cccc1`, the “hERG current change (%, negative = inhibition) at 10uM” value is reported as 9%.

As to `OCC1(Cc2ccccc2Cl)CCN(C/C=C/c2ccccc2)CC1`, the “hERG current change (%, negative = inhibition) at 10uM” value is -68.4%.

In the case of `CN(C)S(=O)(=O)c1ccc(Cl)c(NC(=O)CSc2nc3c(cc2C#N)C(=O)CC(C)(C)C3)c1`, the “hERG current change (%, negative = inhibition) at 10uM” value is listed as -65.3%.

As to `COc1ccc2nc(NC(=O)C(NS(=O)(=O)c3cccc4nsnc34)C(C)C)sc2c1` (stereo not drawn), the “hERG current change (%, negative = inhibition) at 10uM” value turned out to be 10.4%.

For the molecule `Cl.O=C(OC1CCN(CCCl)CC1)C(c1ccccc1)c1ccccc1`, the “hERG current change (%, negative = inhibition) at 10uM” value is listed as 11%.

`CCCOc1cc(N)ccc1C(=O)OCCN(CC)CC.Cl`: the “hERG current change (%, negative = inhibition) at 10uM” value came to -18.9%.

On to `CC(=O)NC1CC2CCC(C1)N2Cc1ccc(C)cc1` (stereo not drawn), for which the “hERG current change (%, negative = inhibition) at 10uM” value is -25.4%.

For the molecule `NC(=O)C[n+]1cccc(C(N)=O)c1.[Cl-]`, the “hERG current change (%, negative = inhibition) at 10uM” value is given as 12.8%.

On to `CCN(CC)CC(O)Cn1c(-c2ccccc2Cl)nc2ccccc21` (stereo not drawn), for which the “hERG current change (%, negative = inhibition) at 10uM” value stood at -25.2%.

For `C[C@@H](CSc1ccccc1)CN1CC[C@H](NC(=O)OCc2ccccc2)CCC1=O`, the “hERG current change (%, negative = inhibition) at 10uM” value is -44.2%.

For the molecule `Cc1ccc2nc(N(CCCN(C)C)C(=O)c3cc4ccccc4oc3=O)sc2c1.Cl`, the “hERG current change (%, negative = inhibition) at 10uM” value is -33.7%.

Regarding `CC(C)Cn1cnc2c(c1=N)C(c1ccccc1)C1=C(CC(C)(C)CC1=O)O2` (stereo not drawn), the “hERG current change (%, negative = inhibition) at 10uM” value is recorded as -38.8%.

The values above are taken from article PMC4336329 (PLoS ONE, 2015).
